Only some compounds are listed: those with a hit (about 12% of all), similar ones and a draw of the others.
Cav32 inh = blocks human Cav3.2 T-type calcium channel | B-score at 10 µM | Cav3.2-expressing cells, Fluo-4 calcium fluorescence FDSS; hits give low values | 100,000 compounds, 4% hits | O95180;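 active = single-dose well whose peak fluorescence ratio is a statistical outlier from its plate by either plate-standardised score or position-corrected B-score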
DAT uptake mod = changed human dopamine transporter uptake under cocaine IC80; AID 449768; B-score at 10 µM; LLC-PK1 hDAT cells, [14C]-dopamine uptake with cocaine IC80; actives deviate in either direction; 110,000 compounds, 1.3% hits; Q01959;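 active = Z score or B-score, a plate-position-corrected score, falls beyond the plate's 99.7% confidence bounds, in either direction; inactive = both scores lie inside the 99.7% bounds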;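 note: scored against the spread of the other compound wells on the same plate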
PostGolgi ctrl = growth of the yeast control strain, post-Golgi counter-screen. AID 738. inhibition, % at 10 µM. 98,000 compounds, 5% hits. efflux-deficient yeast background strain, growth absorbance A615, 16 h
PostGolgi yeast = growth inhibition of a yeast mutant, post-Golgi transport screen; post-Golgi transport phenotypic cell assay; inhibition, % at 10 µM; 98,000 compounds, 0.9% hits; AID 739;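 note: yeast cells grown in 1536-well plates; yeast grown about 18 h at 30C before absorbance read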
D1 mod = D1 dopamine receptor (human) allosteric modulation; HEK293 D1, CRE-luciferase, dopamine EC30 potentiation; actives deviate in either direction; AID 641; 58,000 compounds, 5.9% hits; B-score at 10 µM; P21728;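 active = luminescence count or its row- and column-corrected plate score outside the 99.7% band of the plate's sample wells, on either side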
PLAP activator = activates human placental alkaline phosphatase; P05187; purified PLAP enzyme, luminescent substrate read-out; hits give high values; activation fold at 20 µM; 96,000 compounds, 1.2% hits; in the data active = activation fold above about 2
Target sequence (P05187 whole entry, looked up): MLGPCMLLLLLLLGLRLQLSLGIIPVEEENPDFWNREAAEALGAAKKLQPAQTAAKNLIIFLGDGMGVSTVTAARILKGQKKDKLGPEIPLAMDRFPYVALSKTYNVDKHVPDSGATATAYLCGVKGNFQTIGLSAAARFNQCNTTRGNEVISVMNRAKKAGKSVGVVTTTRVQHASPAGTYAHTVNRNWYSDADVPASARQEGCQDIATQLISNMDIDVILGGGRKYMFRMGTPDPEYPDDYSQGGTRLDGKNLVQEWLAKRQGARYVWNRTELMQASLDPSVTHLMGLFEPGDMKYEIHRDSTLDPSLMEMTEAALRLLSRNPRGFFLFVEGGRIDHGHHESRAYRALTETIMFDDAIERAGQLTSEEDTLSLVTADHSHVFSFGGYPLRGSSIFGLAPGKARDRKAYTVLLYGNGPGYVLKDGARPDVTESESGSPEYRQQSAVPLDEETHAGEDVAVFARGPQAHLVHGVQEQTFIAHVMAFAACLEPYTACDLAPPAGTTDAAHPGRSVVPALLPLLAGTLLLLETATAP
Numbers without * were called inactive; · = not tested or not shown. Cut-off read from the data, not from the text of the source, unless noted: active = inhibition above about 30%; inactive = the rest.

SMILES	Cav32 inh	DAT uptake mod	PostGolgi ctrl	PostGolgi yeast	D1 mod	PLAP activator
O=C(CN1CCCC1)N1CCCc2c1c(=O)oc1ccc(OCc3ccccc3)cc21	0.79	2.2*	36*	22	0.25	1.4
CCc1ccc(Nc2nc(N)nc(CSc3nnnn3-c3ccccc3)n2)cc1	·	-0.73	37*	4	1.4	1.4
COC(=O)c1cccc(NC(=O)CN2CCN(c3ccc(OC)cc3)CC2)c1	0.63	-0.27	3	-3	-0.32	1.5
COc1ccc(S(=O)(=O)CCC(=O)O)cc1	0.55	0.001	34*	1	-0.11	0.9
COC(=O)c1cc(NC(=O)CC2NC3CCCCC3NC2=O)cc(C(=O)OC)c1 (stereo not drawn)	0.49	-0.23	-6	-8	·	1.1
Cc1ccc(S(=O)(=O)Oc2ccccc2/C=N/NC(=O)c2c(Cl)cnn2C)cc1	-8.9*	1.6	·	·	·	·
Cc1cccc(Nc2nc(NCc3ccco3)nc(N3CCOCC3)n2)c1	-4.7*	1.4	1	3	-0.21	1.2
CCn1c(SCC(=O)c2cc(OC)ccc2OC)nc2c1c(=O)n(C)c(=O)n2C	·	·	·	·	4.9*	0.8
CCC(C(=O)N1CCN(c2cccc(Cl)c2)CC1)c1ccccc1 (stereo not drawn)	-5.3*	-0.83	12	-18	0.011	1.1
Cc1nn2c(c1-c1ccc(Cl)cc1)N=C(c1ccco1)CC2c1ccccc1 (stereo not drawn)	-2.8	0.3	35*	23	·	1.3
O=S(=O)(c1ccccc1)c1nc(-c2ccccc2Cl)oc1NCCN1CCOCC1	0.23	-0.028	15	8	·	1.5
CCC(C)c1ccc(NC(=O)COC(=O)C2=COCCO2)cc1 (stereo not drawn)	-0.28	-1.2	4	-4	·	0.9
CCOc1ccc(N(CC(=O)N2CCc3ccccc32)S(=O)(=O)c2c(C)noc2C)cc1	-1.7	0.37	28	-6	1.2	1.4
CCOC(=O)N1CCC(Nc2c(NCCN3CCN(c4ccccc4F)CC3)c(=O)c2=O)CC1	0.39	1	2	-9	·	1.6
CS(=O)(=O)N(Cc1ccccc1)c1ccccc1C(=O)N1CCN(c2ccccc2)CC1	-0.95	-0.43	9	-6	·	1.8
Cc1cc(C(=O)OCC(=O)N2CCN(c3ccccc3)CC2)c2ccccc2n1	-0.026	-0.97	1	12	-1.2	1.7
C=CCSc1nc(-c2ccccc2)c2cc(Cl)ccc2n1	-0.011	-1.6*	10	-14	·	0.8
COC(=O)C(C)N(C(=O)c1ccc(Cl)cc1)c1c(C)cccc1C (stereo not drawn)	-6.6*	0.84	8	-9	·	1.4
Cc1oc(-c2ccccc2F)nc1CN1CCC(C(=O)NC2CCCCCCC2)CC1	·	·	5	-1	-0.86	2*
CCOC(=O)C1=C(CSc2nc(CC)c(C)cc2C#N)OC(N)=C(C#N)C1c1ccc(OC)cc1 (stereo not drawn)	-8.4*	0.16	·	·	·	·
CCCCOc1ccc(Cl)cc1Nc1nc(NCCO)nc(N2CCCC2)n1	0.33	-1.1	·	·	·	·
Cc1ccc(-n2nnnc2-c2cnc3ccc(Cl)cc3c2-c2ccccc2)cc1	-0.67	0.049	29	1	·	0.9
Cc1noc(C)c1C(=O)NCCc1ccccc1	1.5	0.61	-5	-15	·	1.1
CCOC(=O)CCc1n[nH]c(=O)[nH]c1=O	0.011	-0.02	-1	8	-1.1	1.2
Cc1ccc(OCC(=O)N/N=C\c2c(C)n(C)c3ccccc23)c([N+](=O)[O-])c1	-1.5	1.3	54*	-1	·	1.2
SMILES	Cav32 inh	DAT uptake mod	PostGolgi ctrl	PostGolgi yeast	D1 mod	PLAP activator
Cc1ccc(NC(=O)CCC(=O)OCC(=O)c2ccc(Oc3ccc([N+](=O)[O-])cc3)cc2)c(C)c1	0.0098	0.76	12	2	·	0.9
C=CCN1C(=O)CSC1=Nc1cccc(O)c1	-0.55	-0.59	-4	-4	0.72	1
COc1ccc(C(=O)OCC(=O)NCc2ccco2)cc1S(=O)(=O)N1CCN(c2cccc(Cl)c2)CC1	-7.4*	-1.1	14	5	·	1.5
Fc1ccc(C(c2nnnn2C2CCCC2)N2CCc3ccccc32)cc1 (stereo not drawn)	·	-0.12	9	3	·	0.8
COc1ccc(CCn2nnnc2C(C(C)C)N2CCN(c3ncccn3)CC2)cc1OC (stereo not drawn)	·	·	35*	-1	·	1.6
CCOC(=O)N1CCN(S(=O)(=O)c2ccc(Br)s2)CC1	0.69	-0.078	1	-9	-0.18	0.9
CS(=O)(=O)N(CC(=O)O)c1ccc(Oc2ccccc2)cc1	-0.37	0.6	36*	9	0.16	0.9
CC(C)CC(=O)Nc1cccc(C(=O)Nc2ccccc2C(=O)O)c1	1.1	1.2	4	2	·	1.3
Cc1ccc(S(=O)(=O)N(CCC#N)CCN2CCCC2)cc1	1.1	0.46	30*	6	-0.26	1.5
O=C(Nc1ccc(CN2CCOCC2)cc1)c1cc2ccccc2oc1=O	·	·	·	·	-5.6*	·
CC(C)NC(=O)c1ccc(-c2ccc(Cl)c(C(F)(F)F)c2)o1	-0.46	-0.48	8	0	·	0.8
N#Cc1c(-c2ccccc2)nc(SCc2nc(N)nc(N3CCCCC3)n2)[nH]c1=O	-2.2	2	-3	-3	-3.2*	1.3
c1ccc(-c2nnc(-c3ccccn3)nc2NC2CCCCC2)cc1	0.69	0.18	87*	40*	·	2.4*
COc1ccc(CNC(=O)c2ccc(NS(=O)(=O)c3c(C)noc3C)cc2)cc1	-3.9	0.69	31*	6	1.4	1.1
CC(C)C(=O)NS(=O)(=O)c1ccc(N)cc1	0.015	-1.1	-4	-3	·	0.9
CCOC(=O)/C=C1\SCC(=O)N1CC(=O)Nc1ccc2c(c1)CCC2	-1	-0.71	8	-4	0.039	1.1
O=C(NCC1CCCO1)c1ccccc1-c1nc(-c2ccc(Cl)cc2)no1 (stereo not drawn)	-0.28	-1.1	2	5	-0.26	1.3
Cc1ccc(S(=O)(=O)/N=C(\CN2CCCCC2)N2CCOCC2)cc1	1.1	-0.36	5	9	0.57	1.3
Cc1ccc(-c2cc(C(=O)N/N=C\c3cnn(C)c3C)c3ccccc3n2)cc1C	0.17	-0.33	17	-3	·	2*
Cc1cccc(C)c1OCC(O)CN1CCC(CN2C(=O)c3cccc4cccc(c34)C2=O)CC1 (stereo not drawn)	-3.8	1.6	-4	3	·	1.7
Cc1ccccc1NC(=S)NC(NC(=O)COc1ccccc1)C(Cl)(Cl)Cl (stereo not drawn)	-2.8	-1.1	3	-2	·	1
O=C(Nc1cccc(C(F)(F)F)c1)N(Cc1ccc(Cl)cc1)CC(O)C(F)(F)F (stereo not drawn)	-2.8	-0.4	51*	-10	·	0.8
CNc1cc(CSC)nc(SCc2ccc(Cl)c(Cl)c2)n1	0.098	0.76	35*	27	·	1
O=C(NCCN1CCOCC1)C1(C(F)(F)F)C/C(=C\Cc2ccccc2)CCCO1 (stereo not drawn)	1.3	-0.27	·	·	·	·
CN1CCN(c2cc(-c3ccccc3)nc3cc(-c4ccc(F)cc4)nn23)CC1	0.77	0.58	73*	23	·	1.8
COC(=O)CCC(=O)Nc1cccc2ccccc12	0.44	-0.0077	34*	11	·	1
CCOc1cc(S(=O)(=O)N2CCN(CC)CC2)ccc1Cl	0.014	-0.49	1	28	0.47	1.9
Cc1cccc2cc(COC(=O)C3CCCCC3)c(=O)[nH]c12	0.7	-0.32	5	-1	0.17	1.1
